The campaign covered roughly 48,000 compounds. About 13,000 (27%) showed an effect of 50% or more. Some of the results follow.
Test system: Wolbachia pipientis
Assay: Anti-Wolbachia Cell-Based Screen
Assay type: functional
Set-up: scale not given: in the data most compounds retested in dose-response had high values
Conditions: 5 µM

Structure (SMILES) | Percent Effect [%]
CCc1noc(CSc2n[nH]c(-c3ccccn3)n2)n1 | -7.886
CCCN1C(=O)c2ccccc2C1OC (centres undefined) | 104.1
O=C(NCCc1nc2ccccc2s1)c1coc(CN2CCOCC2)c1 | -17.38
Cc1noc(C)c1CNC(=O)Nc1ccc(N2CCOC2=O)cc1 | 99.13
COCC(=O)N1CCCN(c2ncnc3c2CCNCC3)CC1 | 1.266
CC(=O)N(C/C=C/c1ccccc1)CCO | -9.29
CC(=O)N1CCN(Cc2ccco2)CC2(CC(=O)N(C)C2)C1.O=C(O)C(F)(F)F (centres undefined) | 97.89
CC(NC(N)=O)C(=O)N(C)CCCc1cc(-c2ccccc2)no1 (centres undefined) | -0.2623
Cn1cncc1CN1CCC2(CCCN2c2ncccn2)CC1.O=C(O)C(F)(F)F | 7.027
O=C(O)COc1ccc(Cl)cc1CN1CCC2(CCOCC2)CC1 | 5.352
O=C1CC[C@H]2CN(Cc3ccc(Cl)s3)CC[C@H]2N1CCc1c[nH]cn1 | -29.01
CN(CC(N)=O)Cc1cc(Cl)cc2cccnc12 | -12.39
O=C(NCCCO)C1(CC2CC(c3ccc(F)cc3)=NO2)CCOCC1 (centres undefined) | 116.1
CCc1cc(N[C@@H](CO)C(N)=O)n2nc(C)c(C)c2n1 | 2.16
CN(C)C(=O)CNC(=O)c1ccc2ccc(N(C)CC3CC3)n2c1 | 99.28
O=C1N[C@H]2OCCC[C@H]2[C@H](c2ccccc2)N1 | 111.8
O=C(NC1CC(F)(F)C1)[C@]12COC[C@H]1CN(Cc1ccsc1)C2 | -6.897
CC(C)Oc1ccc(C(=O)N2CCCSCC2CN(C)C)cc1 (centres undefined) | 112.1
Cc1ccc(NC2CCN(C(=O)CCNc3ncccn3)CC2)nn1 | 111.7
CC(=O)c1cc(CC(=O)NCc2ccsc2)cs1 | -1.009
CNC(=O)CN1C(=O)CCC12CCCN(Cc1cccc(F)c1)C2.O=C(O)C(F)(F)F.O=C(O)C(F)(F)F (centres undefined) | 0.4911
COc1c(C)cnc(CN2CCC(N(C)C(=O)C3CC3)CC2)c1C | 110.7
Cc1ccc(-c2ccnc(NC(C)c3ncc[nH]3)n2)c(C)n1 (centres undefined) | 7.863

Structure (SMILES) | Percent Effect [%]
CCc1nnc2n1CCN(C(=O)c1cn(-c3ccccc3)nn1)C2 | 104.4
C[C@@H]1CN(CC(C)(C)N2CCCCC2)C[C@@]1(O)C1CC1 | 17.38
CCc1nc(CN2CCCN(C(=O)c3c(C)noc3C)CC2)cs1 | -12.93
NC(=O)C1CCCN(Cc2c(-c3ccco3)[nH]c3ncccc23)C1 (centres undefined) | -7.112
Cc1csc(C(=O)NCCN2CCC(c3cccs3)CC2)c1 | 131.4
Cc1cnc(-c2nc(-c3cccc(CN4CCOCC4)c3)no2)cn1 | 4.673
O=C(Nc1cc(F)ccc1OCC1CCCO1)c1ccccn1 (centres undefined) | -3.019
Cn1ccc(CN2CCC3(CCCN3CC3CC3)CC2)n1.O=C(O)C(F)(F)F.O=C(O)C(F)(F)F | 89.46
O=C(Nc1ccc(F)cc1)C1CNCCN1C(=O)CCO (centres undefined) | -8.613
CCC1CN(C(=O)c2cc(CN(C)CCc3ccccc3)on2)CCO1 (centres undefined) | -31.04
CN(c1ccccc1)c1ccc(CC2CCCN(CCO)C2)nn1 (centres undefined) | 94.33
CCn1ncnc1CN1CCc2[nH]cnc2C1CCc1ccccc1 (centres undefined) | 5.135
CCc1noc(C(C)N2CCC(NC(=O)c3ccc(C)s3)CC2)n1 (centres undefined) | -3.823
CC(C)c1cc(C(=O)N2C[C@@H](C)[C@](O)(C3CC3)C2)[nH]n1 | 9.432
CC(CN1CCCC1)C(=O)N1CCC(c2nccn2CC2CC2)CC1 (centres undefined) | -20.21
CC1N(C)C(=O)COC12CCN(C(=O)CCc1ccccc1)CC2 (centres undefined) | 0.4061
Cn1cnc2c1C(C(=O)N1CCCO1)N(C(=O)c1ccccc1)CC2 (centres undefined) | -3.517
CCN(Cc1ccc2c(c1)OCO2)C(=O)c1ccc(C)[nH]c1=O | -8.548
CC(=O)N1CCC(CSCc2ccco2)CC1 | -2.113
Cc1cc(C)n(CC2CN(Cc3nnsc3Cl)CCO2)n1 (centres undefined) | 2.291
Cc1nc(NC(=O)C2(C)CN(C)CCO2)sc1C.Cl (centres undefined) | 123.3
CCC(C)NC(=O)CS(=O)(=O)Cc1cc(Cl)ccc1OC (centres undefined) | 28.04
Cc1c(C(=O)O)oc2ccc(I)cc12 | 125.9

Structure (SMILES) | Percent Effect [%]
O=C(C1CCOCC1)N1CCOC(CC2CCCCC2)C1 (centres undefined) | 10.22
CN(C)C(=O)CN1C[C@@H]2CC[C@H](C1)N(C/C=C/c1ccc(F)cc1)C2 | 0.7109
CCn1cnnc1C1CCN(C(=O)c2ccccc2OC)CC1 | -6.439
COCCn1ccnc1C1CCN(Cc2ccccc2C#N)CC1 | -0.03291
O=C(CC1CCCO1)Nc1cccc(N2CCN(CC3CC3)CC2)c1 (centres undefined) | -9.056
CC(=O)Nc1cccc2c1ccn2CC(=O)Nc1nc[nH]n1 | 99.64
Cc1cc(C)c(OCC(=O)NS(=O)(=O)c2cccnc2)c(C)c1 | -6.374
CCc1nc(C)cc(NC(C)C(=O)Nc2cc(F)ccc2C)n1 (centres undefined) | 4.426
O=C(NCCN1CCOCC1)N1CCN(c2ccccc2)CC1 | -9.765
OCCN(Cc1cccnc1)c1ncc(Br)cn1 | -8.725
Cc1ccc(CN2CCC3(CC2)NC(=O)CC3c2ccccc2)s1.O=C(O)C(F)(F)F (centres undefined) | 95.7
O=C1NCCCCC1NCc1csc(-c2ccsc2)n1 (centres undefined) | -2.584
O=C(O)C1(Cc2cc(-c3ccccc3F)no2)CCOCC1 | 118.9
Cn1nccc1-c1cnc2n1CCC21CCN(C(=O)C2(C)CC2)CC1 | 98.02
Cc1ccccc1C1(C(=O)NCCN2CCCC2)CCOCC1 | 3.645
Cc1c(C(=O)N(C)CC(C)O)sc2nc(C(F)(F)F)ccc12 (centres undefined) | 9.483
Cc1ncsc1CCN1CCN(C(=O)c2ccc(=O)[nH]c2)CC1 | 12.93
CC(C)Oc1nnc(SCC(=O)NCC(=O)N2CCCC2)s1 | 11.98
COc1ccc(CC(=O)N2CC[C@@H](OC)[C@@H]2Cc2cccnc2)cc1.O=C(O)C(F)(F)F | 135
O=C1N[C@@H]2CCN(C(=O)C3CC3)[C@@H]2C(=O)N1c1ccccc1 | -5.528
CCN(CC)CC[C@H]1CN(C(=O)CC(C)(C)C)CC[C@H]1CC(=O)O | -10.9
Cc1cc(C)c(CNC(=O)N2CCCC2c2ccccn2)c(=O)[nH]1 (centres undefined) | 93.91
CCOc1ncccc1Cn1cc(-c2cncnc2)nn1 | -4.97
